PubChem BioAssay AID1159580 (chemical genetic matrix, 2015)
About 2,000 (36%) of roughly 5,500 compounds were called active. Not shown: some 18% with an inconclusive outcome. Rule as the data show it: active = normalized growth mostly below about 0.91 (no sharp cut-off); inconclusive = no clear call, values can overlap the other calls; inactive = mostly above about 0.92. The list shows a part of the results.

Test: chemical genetic growth profiling, strain panel (AID 1159580);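 also: tested at 20 µM; growth read once vehicle control cultures reached saturation at 30 °C; 1 = growth at the plate median or of vehicle wells; lower values mean less growth of the strain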
Settings: S. cerevisiae deletion strains, growth OD

Measured: normalized growth

C#Cc1cccc(N=Cc2cc(Cl)cc(Br)c2O)c1
active: locus YAR019C, strain CDC15, hits give low values 0.101 | locus YBL105C, strain PKC1, hits give low values 0.0988 | locus YBR135W, strain CKS1, hits give low values 0.128 | locus YBR136W, strain MEC1, hits give low values 0.107 | locus YBR160W, strain CDC28, hits give low values 0.134 | locus YDL017W, strain CDC7, hits give low values 0.1 | locus YDL028C, strain MPS1, hits give low values 0.108 | locus YDL101C, strain DUN1, hits give low values 0.165 | locus YDL108W, strain KIN28, hits give low values 0.122 | locus YDL214C, strain PRR2, hits give low values 0.103 | locus YDR052C, strain DBF4, hits give low values 0.451 | locus YDR054C, strain cdc34, hits give low values 0.482 | locus YDR226W, strain ADK1, hits give low values 0.534 | locus YDR477W, strain SNF1, hits give low values 0.117 | locus YER123W, strain YCK3, hits give low values 0.112 | locus YER133W, strain GLC7, hits give low values 0.114 | locus YFL009W, strain cdc4, hits give low values 0.108 | locus YFL029C, strain CAK1, hits give low values 0.0962 | locus YFR003C, strain YPI1, hits give low values 0.11 | locus YFR019W, strain FAB1, hits give low values 0.107 | locus YFR028C, strain CDC14, hits give low values 0.104 | locus YGR040W, strain KSS1, hits give low values 0.13 | locus YGR052W, strain FMP48, hits give low values 0.127 | locus YGR092W, strain DBF2, hits give low values 0.114 | locus YHR030C, strain SLT2, hits give low values 0.127 | locus YHR079C, strain IRE1, hits give low values 0.125 | locus YHR082C, strain KSP1, hits give low values 0.157 | locus YHR205W, strain SCH9, hits give low values 0.021 | locus YIL147C, strain SLN1, hits give low values 0.112 | locus YJL095W, strain BCK1, hits give low values 0.135 | locus YJL128C, strain PBS2, hits give low values 0.257 | locus YJL157C, strain FAR1, hits give low values 0.0902 | locus YJR016C, strain ILV3, hits give low values 0.103 | locus YJR066W, strain TOR1 (second series), hits give low values 0.109 | locus YJR066W, strain TOR1, hits give low values 0.137 | locus YKL048C, strain ELM1, hits give low values 0.129 | locus YKL067W, strain YNK1, hits give low values 0.109 | locus YKL101W, strain HSL1, hits give low values 0.128 | locus YKL193C, strain SDS22, hits give low values 0.108 | locus YKL203C, strain TOR2, hits give low values 0.113 | locus YLR113W, strain HOG1, hits give low values 0.132 | locus YLR133W, strain CKI1, hits give low values 0.106 | locus YLR403W, strain SFP1, hits give low values 0.0146 | locus YML070W, strain DAK1, hits give low values 0.13 | locus YMR001C, strain CDC5, hits give low values 0.0999 | locus YMR205C, strain PFK2 (second series), hits give low values 0.12 | locus YMR277W, strain FCP1, hits give low values 0.108 | locus YNL006W, strain LST8, hits give low values 0.0957 | locus YNL020C, strain ARK1, hits give low values 0.11 | locus YNL161W, strain CBK1, hits give low values 0.107 | locus YNL183C, strain NPR1, hits give low values 0.156 | locus YNL207W, strain RIO2, hits give low values 0.119 | locus YNL222W, strain SSU72, hits give low values 0.095 | locus YNL307C, strain MCK1 (second series), hits give low values 0.114 | locus YOL078W, strain AVO1, hits give low values 0.104 | locus YOL136C, strain PFK27, hits give low values 0.1 | locus YOR061W, strain CKA2, hits give low values 0.115 | locus YOR119C, strain RIO1, hits give low values 0.11 | locus YOR231W, strain MKK1, hits give low values 0.119 | locus YOR329C, strain SCD5, hits give low values 0.0917 | locus YPL031C, strain PHO85, hits give low values 0.116 | locus YPL153C, strain RAD53, hits give low values 0.127 | locus YPL204W, strain HRR25, hits give low values 0.13 | locus YPL209C, strain IPL1, hits give low values 0.102 | locus YPL256C, strain CLN2, hits give low values 0.16 | locus YPR025C, strain CCL1, hits give low values 0.101 | strain NNK1, hits give low values 0.108 | strain TSCII, hits give low values 0.102

O=C(NCC1CCCCN1)c1cc(OCC(F)(F)F)ccc1OCC(F)(F)F (stereo not given)
inactive: locus YAL040C, strain CLN3, hits give low values 0.988 | locus YCL061C, strain MRC1 (second series), hits give low values 1 | locus YDR150W, strain NUM1, hits give low values 1.01 | locus YDR363W, strain ESC2, hits give low values 1.01 | locus YER002W, strain NOP16, hits give low values 0.987 | locus YGR229C, strain SMI1, hits give low values 1.03 | locus YNL175C, strain NOP13, hits give low values 0.989 | locus YNL197C, strain WHI3, hits give low values 0.986 | locus YNL224C, strain SQS1, hits give low values 1.04 | locus YNL322C, strain KRE1, hits give low values 0.995 | locus YOR083W, strain WHI5 (second series), hits give low values 1.01 | locus YPL241C, strain CIN2, hits give low values 0.998
